From PubChem BioAssay
Compounds with a hit are over-represented: about 3.8% of the library has one in this group of screens.
Mdm2 MdmX PPI: human Mdm2/MdmX binding inhibition | O15151+Q00987 | SaOS-2 split-luciferase Mdm2/MdmX complementation, luminescence | inhibition, % at 8 µM | 330,000 compounds, 3% hits;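 active means inhibition of at least 50% at 8 µM in the primary screen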
Target sequence (O15151 whole entry, looked up): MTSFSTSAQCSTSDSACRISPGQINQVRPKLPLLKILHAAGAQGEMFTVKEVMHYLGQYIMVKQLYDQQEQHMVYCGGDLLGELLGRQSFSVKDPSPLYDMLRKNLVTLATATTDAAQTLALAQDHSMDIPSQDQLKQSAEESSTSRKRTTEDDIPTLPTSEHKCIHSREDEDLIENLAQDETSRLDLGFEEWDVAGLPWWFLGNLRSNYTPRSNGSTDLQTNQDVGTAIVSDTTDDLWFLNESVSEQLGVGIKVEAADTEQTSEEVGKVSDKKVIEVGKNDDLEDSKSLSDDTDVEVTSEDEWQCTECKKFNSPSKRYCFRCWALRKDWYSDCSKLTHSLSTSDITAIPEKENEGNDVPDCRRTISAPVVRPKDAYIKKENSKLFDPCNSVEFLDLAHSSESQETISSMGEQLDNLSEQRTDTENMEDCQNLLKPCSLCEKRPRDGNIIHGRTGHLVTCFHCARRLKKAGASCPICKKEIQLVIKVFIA
Target sequence (Q00987 whole entry, looked up): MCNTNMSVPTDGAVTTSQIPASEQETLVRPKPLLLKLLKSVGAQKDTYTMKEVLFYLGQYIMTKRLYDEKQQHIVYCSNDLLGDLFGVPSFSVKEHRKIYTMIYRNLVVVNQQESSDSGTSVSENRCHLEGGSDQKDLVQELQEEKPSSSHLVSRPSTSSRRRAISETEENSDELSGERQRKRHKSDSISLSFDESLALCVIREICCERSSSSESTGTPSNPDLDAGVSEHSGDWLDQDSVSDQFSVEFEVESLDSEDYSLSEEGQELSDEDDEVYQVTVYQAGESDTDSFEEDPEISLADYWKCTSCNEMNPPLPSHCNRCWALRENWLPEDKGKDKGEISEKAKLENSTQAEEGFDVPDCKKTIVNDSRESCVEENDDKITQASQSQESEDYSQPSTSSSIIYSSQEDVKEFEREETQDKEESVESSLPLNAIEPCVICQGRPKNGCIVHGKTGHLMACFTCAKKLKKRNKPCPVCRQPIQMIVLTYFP
697 NFkB inh: lowers PMA/ionomycin-induced NF-kB signal in 697 B cells | AID 435022 | 330,000 compounds, 0.33% hits | inhibition, % at 4 µM | 697 B-cell NF-kB luciferase reporter, 16 h; in the data active means inhibition above about 35%
Shn3 inh set2: Schnurri-3 reporter inhibition in Clone20 osteoblasts; 360,000 compounds, 0.52% hits; Clone20 osteoblast Shn3 3'UTR firefly luciferase, 24 h; inhibition, % at 12.5 µM;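 active means mean inhibition of at least 75% with every replicate also reaching 75%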;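 further: 0% = median of neutral control wells and 100% = pilot-screen positive control compound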
Gli-Sufu block: antagonists of Gli-Sufu signaling; Sufu-KO-LIGHT fibroblasts, Gli luciferase reporter luminescence; inhibition, % at 5 µM; 340,000 compounds, 0.74% hits; AID 588413;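 active means inhibition above about 55%, limit read from the data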;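 further: 0% = DMSO-treated cells and 100% = wells with medium but no cells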
Jurkat NFkB inh: inhibitors of the PMA/ionomycin-induced NF-kB reporter in Jurkat cells; 330,000 compounds, 0.53% hits; PMA/ionomycin-induced NF-kB luciferase reporter, luminescence; inhibition, % at 4 µM; in the data active means inhibition above about 50%
Mdm2-MdmX conf: human Mdm2/MdmX binding inhibition, confirmed | shares compounds with Mdm2 MdmX PPI | luminescent assay | inhibition, % at 8 µM | 10,000 compounds, 55% hits; in the data active means inhibition above about 40%
FLuc counter: full-length luciferase inhibition in Mdm2/MdmX counter-screen; inhibition, % at 8 µM; shares compounds with Mdm2 MdmX PPI; 6,200 compounds, 77% hits; AID 504607; SaOS-2 full-length luciferase counterscreen, luminescence;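 active means mean inhibition at 8 µM reaching about 37%, which flags the compound as non-specific, limit read from the data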;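 further: p53-null SaOS-2 cells with luciferase driven by a doxycycline-inducible promoter; compound on cells about two nights before reading with doxycycline added after day one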
* hit, by the source's call; ? = inconclusive; nt = no result given.

SMILES	Mdm2 MdmX PPI	697 NFkB inh	Shn3 inh set2	Gli-Sufu block	Jurkat NFkB inh	Mdm2-MdmX conf	FLuc counter
CCOc1cc(CN2CCc3c([nH]c4ccccc34)C2)ccc1OC	20	14	21	12	31	nt	nt
CC1C(=O)OC(c2ccc(Cl)cc2)C(C)(C)C1=O (centres undefined)	-7	-5	10	10	-26	nt	nt
COc1cc(/C=C(\C#N)c2ccccn2)ccc1OCC(=O)Nc1ccc(Br)cc1	100*	10	-30	10	5	94*	20
NC(=O)c1ccccc1NC(=O)c1ccccc1Cl	15	5	4	-6	-18	nt	nt
CC(=O)OC[C@@H]1CN(Cc2ccccc2)C[C@H](n2cnc3c(NCC(C)C)ncnc32)O1	nt	nt	-8	nt	nt	nt	nt
CC1(C)C[C@H]2C3=CCC4[C@@]5(C)CC[C@H](O)[C@](C)(CO)C5CC[C@@]4(C)[C@]3(C)CC[C@@]2(C)[C@H](O)[C@@H]1O (some centres undefined)	87*	1	27	-5	-1	57*	60*
Clc1ccccc1OCc1nc(-c2ccccn2)no1	-142	-204	-23	-118	-101	nt	nt
NS(=O)(=O)c1ccc(-n2nncc2-c2ccco2)cc1	-10	-11	-1	2	-2	nt	nt
CCc1cccc(C)c1NC(=O)C1CN(S(=O)(=O)c2ccccc2)CCN1S(=O)(=O)c1ccccc1 (centres undefined)	8	6	11	6	-8	nt	nt
COc1ccc(C(=O)Nc2ccccc2N2CCN(C(=O)C(C)C)CC2)cc1Cl	29	9	4	6	9	nt	nt
CCC(=O)NC(c1ccc(C)cc1)c1cc(Cl)c2cccnc2c1O (centres undefined)	79*	-29	79	23	-7	55*	24
Cc1ccc(C)c(-c2nc3ccc(N)cc3[nH]2)c1	20	-14	-9	42	42	nt	nt
CCN(CC)c1ccc(/C=C2\NC(=O)NC2=O)cc1	63*	-20	-6	-3	32	48*	58*
O=C(Nc1ccc(C(=O)N2CCOCC2)cc1)c1ccccc1Cl	nt	nt	-36	nt	nt	nt	nt
CCc1nc2c(OCCn3cccc3)cccn2c1N(C)C(=O)c1ccccc1F	nt	nt	0	nt	nt	nt	nt
COc1ccc(-c2csc(NC(=S)NC(=O)c3ccccc3)n2)cc1Br	56*	9	13	9	-12	38	85*
Cc1ccc(S(=O)(=O)N2CCN(c3ccc(S(=O)(=O)N4CCOCC4)cn3)CC2)cc1	66*	-40	22	2	-2	-16	nt
CCN(CC)S(=O)(=O)c1cc(NC(=O)c2cc(-c3ccccn3)nc3ccccc23)ccc1C	52*	-15	15	17	9	5	nt
Cc1cnc(NC(=O)CN2CCN(c3ccccn3)CC2)s1	67*	24	-33	-33	4	63*	64*
O=C(O)c1cccc(NC(=S)NC(NC(=O)c2cccc([N+](=O)[O-])c2)C(Cl)(Cl)Cl)c1 (centres undefined)	16	-28	-19	-5	-4	nt	nt
FC(F)(F)c1cccc(NC(=S)NCc2ccc(Cl)cc2)c1	83*	-8	27	-1	2	22	nt
Cc1ccc2c(c1)c1c3n2CCN=C3CCC1	14	-6	2	11	-14	nt	nt
Cn1cnnc1SCC(=O)NC1CC1	5	5	-11	-3	12	nt	nt
COc1ccc2cc(C(=O)N/N=C/c3sc4ccccc4c3O)ccc2c1	89*	-22	22	-8	1	89*	32
COc1ccc(C(C)(NC(C)=O)c2nc(-c3cccc4cccnc34)cs2)cc1 (centres undefined)	nt	nt	10	nt	nt	nt	nt
SMILES	Mdm2 MdmX PPI	697 NFkB inh	Shn3 inh set2	Gli-Sufu block	Jurkat NFkB inh	Mdm2-MdmX conf	FLuc counter
Cc1ccc(NC(=S)N=Nc2c(O)n(C)c3ccc(S(=O)(=O)N4CCOCC4)cc23)cc1C	52*	-22	78	25	-2	41*	48*
COc1ccc(S(=O)(=O)Nc2ccc(Cc3ccncc3)cc2)cc1OC	11	-12	36	15	25	nt	nt
CCN(C[C@H]1N[C@@](C)(C(=O)OC)[C@H]2C(=O)N(C)C(=O)[C@@H]12)C(=O)C1CCCCC1	26	13	-6	-3	-6	nt	nt
Fc1ccc(-n2cc(-c3ccccc3)c3c(N4CCOCC4)ncnc32)cc1	63*	-34	27	nt	34	59*	67*
CCCCN(CCCC)C(=S)N/N=C/c1c(C)[nH]n(-c2ccccc2)c1=O	84*	-5	55	7	-9	78*	45*
N=C(N)SCc1nc2ccccc2c(=O)n1-c1ccccc1Cl	6	-22	-31	-15	-13	nt	nt
CSc1nc(N(C)NC(=O)c2ccccc2)c2ccccc2n1	56*	9	15	-4	49	52*	69*
Cc1ccc2nc(/C(C#N)=C/c3cn[nH]c3-c3ccc(F)cc3)[nH]c2c1	66*	-41	35	-7	37	57*	48*
COc1ccc2cc3c(N)nn(C(=O)Cc4ccc(Cl)cc4)c3nc2c1	73*	-23	12	-8	26	59*	48*
CCOc1cc(/C=N/Nc2cc(C)nc(-n3nc(C)cc3C)n2)ccc1O	73*	-28	?	21	32	40	23
O=C(Nc1ccc(N2CCOCC2)cc1)c1cnccn1	54*	-19	30	-24	8	32	nt
COc1ccc(S(=O)(=O)N2CC(C(=O)O)Oc3ccccc32)cc1 (centres undefined)	-17	0	5	-12	8	nt	nt
CCCN(CC(=O)Nc1ccccc1C)C(=O)CCl	95*	-13	3	-1	29	97*	49*
CC(C)c1onc(C(=O)N2CCN(C(c3ccccc3)c3ccccc3)CC2)c1[N+](=O)[O-]	74*	0	6	49	-3	94*	64*
Cc1ccc(S(=O)(=O)C=CS(=O)(=O)c2ccc(C)cc2)cc1	nt	nt	85	nt	nt	nt	nt
Cn1cnnc1Sc1ccc(/C=C/C(=O)c2ccc(O)cc2)cc1[N+](=O)[O-]	51*	-21	-3	-3	19	38	53*
COc1ccc(-c2cn[nH]c2-c2ccc(O)cc2O)cc1	71*	11	15	-10	-4	70*	25
CCn1cc([N+](=O)[O-])c(C(=O)Nc2ccn(Cc3ccccc3)n2)n1	-4	-4	-13	-3	4	nt	nt
Cn1c(=O)oc2cc(S(=O)(=O)Nc3ccccc3)ccc21	29	2	-4	-3	8	nt	nt
CCN1CCN(Cc2c(O)ccc3c2O/C(=C\C=C\c2ccccc2)C3=O)CC1	96*	-12	0	21	-6	59*	37*
